From the OligoGym collection
Note: reference of the scale not given here.

The sequences below were run against DPM2 (assay: pooled miR-30 sensor sort-seq; sequence = guide strand). Details: shRNA.
TCTTGGTCTTCAGCATCACATA showed a sensor-assay potency score (higher = more potent) of -1.79. In the case of TAGTAGGTGAAGATGATCAGGC, the sensor-assay potency score (higher = more potent) is reported as 0.327. ATACTTGTGGATGACATGCTGA gave a sensor-assay potency score (higher = more potent) of -0.113. In the case of TCTCTTGGTCTTCAGCATCACA, the sensor-assay potency score (higher = more potent) is reported as -1.19.

The sequences below were run against DPP3 in the same assay as above. Details: shRNA.
For TTCCTTACGCAGCAGCACCGTG, the sensor-assay potency score (higher = more potent) was -1.18. TTGTCCTGGATCCAGAAGCGGG was tested, and the sensor-assay potency score (higher = more potent) was -1.46. Work on TTGGTGTCACCAAAGGACTTGT yielded a sensor-assay potency score (higher = more potent) of -0.525. TAGTTGGGGATGTTGATGCCGG showed a sensor-assay potency score (higher = more potent) of -0.85. With AAGATCTCCAGCACTTGCGGGT the sensor-assay potency score (higher = more potent) was -0.379. TGAAGCTCTCTATATACTGGGC gave a sensor-assay potency score (higher = more potent) of -0.35. In the case of TTGTAGTTGCCCATGTTGGAGT, the sensor-assay potency score (higher = more potent) is reported as -1.16. Sequence TGTTGGAGTAAACACCCGCGGC has a sensor-assay potency score (higher = more potent) of -1.37. Sequence TCGTCCTGTACGAAGAGCTTGC has a sensor-assay potency score (higher = more potent) of -0.841. In the case of TCGACCTCTTTGAAGAGCCGGG, the sensor-assay potency score (higher = more potent) is reported as -0.473. AAGTTGGGAACAAACTTGGTGT gave a sensor-assay potency score (higher = more potent) of -0.148. For TTGTCCTTCTCAAAGGTTGGGG, the sensor-assay potency score (higher = more potent) was -0.0545.

Each sequence was assayed against DPP9 in the same assay as above. Details: shRNA.
Work on TCTTCCTTTCTTCTAGCGCAGG yielded a sensor-assay potency score (higher = more potent) of -1.35. Sequence TAATGTGTCTACTTCTTCCACG has a sensor-assay potency score (higher = more potent) of 0.224. ATGTCATGAACATTGATCCAGA showed a sensor-assay potency score (higher = more potent) of -1.2. AATACTGTGTCTCTCGTTGGGG gave a sensor-assay potency score (higher = more potent) of 0.209. Work on TTATAAAAGAATAAGAATCGAC yielded a sensor-assay potency score (higher = more potent) of -0.653. Sequence TTATTCACCAGCTGCACCTGGG has a sensor-assay potency score (higher = more potent) of -0.396. For TAGAGGAGGGAGTTCTCTCGGC, the sensor-assay potency score (higher = more potent) was -0.587. With TTTGAAGGAGTTATTCACCAGC the sensor-assay potency score (higher = more potent) was -0.354. In the case of TTAATGTGTCTACTTCTTCCAC, the sensor-assay potency score (higher = more potent) is reported as -0.494. Work on ATGAACATTGATCCAGACGTTG yielded a sensor-assay potency score (higher = more potent) of -1.33. TAGCTGACCACGTAGAGGTGGT gave a sensor-assay potency score (higher = more potent) of -0.544. Work on TCGCTGTGGAAGTCGTAGGAGG yielded a sensor-assay potency score (higher = more potent) of -1.41.

What follows are sequences tested against DPPA5 in the same assay as above. Details: shRNA.
Work on AGGGATTCGAGATCCGTCCGGG yielded a sensor-assay potency score (higher = more potent) of -0.916. For TTTCAGGTCTTCGGGAACTTTC, the sensor-assay potency score (higher = more potent) was -1.57. With TCTTCGGGAACTTTCACCCACG the sensor-assay potency score (higher = more potent) was -0.874. With TAAACCACGACCTCGGTGAGGT the sensor-assay potency score (higher = more potent) was -0.536. TTCGGGAACTTTCACCCACGGC gave a sensor-assay potency score (higher = more potent) of -1.56. In the case of TGTAAGGGATTCGAGATCCGTC, the sensor-assay potency score (higher = more potent) is reported as -0.0102. Sequence TTTGAGCATCCCTCGCTCCTGG has a sensor-assay potency score (higher = more potent) of -0.61. ATGGACTGGAGCATCCACTTGG gave a sensor-assay potency score (higher = more potent) of -0.436. TTGAGCATCCCTCGCTCCTGGC showed a sensor-assay potency score (higher = more potent) of -0.972. With TTCGAGATCCGTCCGGGCCGAA the sensor-assay potency score (higher = more potent) was -1.6. Sequence TGGAGCATCCACTTGGTCCGGA has a sensor-assay potency score (higher = more potent) of -0.524.
